Laboratory results taken from PubChem BioAssay (NCI).
About 83,000 compounds went through this panel and 20% of them were active in at least one assay; those are over-represented in the sample as a whole.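 Assay: single dose, 48 h. Readout: percent growth (0 = no net growth; negative = cell death). Active: <10.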 The source made the active and inactive calls.

How the values were obtained:
Test in all cases: NCI-60 one-dose screen, 48 h (100 = growth as untreated, 0 = no growth, -100 = all killed)
Conditions in all cases: 10 µM unless noted
HCT-15 colon = system: HCT-15 colon
HT29 colon = system: HT29 colon
SNB-75 CNS = system: SNB-75 CNS
SNB-19 CNS = system: SNB-19 CNS
U251 CNS = system: U251 CNS
PC-3 prostate = system: PC-3 prostate
SK-MEL-5 melanoma = system: SK-MEL-5 melanoma
UACC-62 melanoma = system: UACC-62 melanoma
LOX IMVI melanoma = system: LOX IMVI melanoma
SK-MEL-28 melanoma = system: SK-MEL-28 melanoma
SK-MEL-2 melanoma = system: SK-MEL-2 melanoma
EKVX NSCLC = system: EKVX NSCLC
SN12C renal = system: SN12C renal
UO-31 renal = system: UO-31 renal
ACHN renal = system: ACHN renal
CAKI-1 renal = system: CAKI-1 renal
A498 renal = system: A498 renal
CCRF-CEM leukemia = system: CCRF-CEM leukemia
MOLT-4 leukemia = system: MOLT-4 leukemia
TK-10 renal = system: TK-10 renal

Measured: growth

O=C1COCCN1c1ccc(Nc2nc(Cl)nc(OCc3cn(Cc4ccccc4)nn3)n2)cc1
inactive: HCT-15 colon 93.3% | HT29 colon 90.8% | SNB-75 CNS 101% | SNB-19 CNS 90.3% | U251 CNS 83.4% | PC-3 prostate 89.4% | SK-MEL-5 melanoma 95.8% | UACC-62 melanoma 92.2% | LOX IMVI melanoma 75.7% | SK-MEL-28 melanoma 101% | SK-MEL-2 melanoma 85.6% | EKVX NSCLC 99.5% | SN12C renal 94.2% | UO-31 renal 73.6% | ACHN renal 101% | CAKI-1 renal 84.4% | A498 renal 92.2% | CCRF-CEM leukemia 60% | MOLT-4 leukemia 62%

COc1ccc2c(c1)c(-c1noc(C(=O)c3cn(C)c4ccc(Br)cc34)n1)cn2C
inactive: HCT-15 colon 113% | HT29 colon 92.5% | SNB-75 CNS 101% | SNB-19 CNS 102% | U251 CNS 101% | PC-3 prostate 95.3% | SK-MEL-5 melanoma 100% | UACC-62 melanoma 93% | LOX IMVI melanoma 96.8% | SK-MEL-28 melanoma 117% | SK-MEL-2 melanoma 93.9% | EKVX NSCLC 114% | SN12C renal 100% | UO-31 renal 76.1% | TK-10 renal 103% | ACHN renal 103% | CAKI-1 renal 94.2% | A498 renal 121% | MOLT-4 leukemia 82.7%

COc1ccc(-c2nnc3n(C)c(=O)c4ccccc4n23)cc1N
inactive: HCT-15 colon 27.2% | SNB-19 CNS 31.1% | U251 CNS 23.8% | PC-3 prostate 22.1% | SK-MEL-5 melanoma 11.4% | UACC-62 melanoma 12.9% | LOX IMVI melanoma 37.5% | SK-MEL-28 melanoma 53.6% | SK-MEL-2 melanoma 22% | EKVX NSCLC 55.7% | SN12C renal 34.6% | UO-31 renal 44.3% | ACHN renal 50.8% | CAKI-1 renal 29.2% | CCRF-CEM leukemia 18.5% | MOLT-4 leukemia 33.4%
active: HT29 colon 4.95% | SNB-75 CNS 7.89% | A498 renal -8.12%

CCOC(=O)c1cc2c(=O)oc3ccccc3c2oc1=O
inactive: HCT-15 colon 96% | HT29 colon 96% | SNB-75 CNS 82.1% | SNB-19 CNS 105% | U251 CNS 91.6% | PC-3 prostate 69.3% | SK-MEL-5 melanoma 106% | UACC-62 melanoma 95.8% | LOX IMVI melanoma 91.5% | SK-MEL-28 melanoma 116% | SK-MEL-2 melanoma 78.1% | EKVX NSCLC 111% | SN12C renal 98.3% | UO-31 renal 82.7% | ACHN renal 89.8% | CAKI-1 renal 111% | A498 renal 106% | CCRF-CEM leukemia 88.5% | MOLT-4 leukemia 87.1%

CC1=C(CCC(C)N(C)Cc2ccc(OCCCN3CCCC3)cc2)C(C)(C)CCC1 (stereo unspecified)
active: HCT-15 colon -14% | HT29 colon -12% | U251 CNS -11.9% | SK-MEL-5 melanoma -93.7% | UACC-62 melanoma -63.9% | LOX IMVI melanoma -81.4% | SK-MEL-28 melanoma -80.6% | SK-MEL-2 melanoma -55.2% | MOLT-4 leukemia -24.2%
inactive: SNB-75 CNS 63.1% | SNB-19 CNS 41.8% | PC-3 prostate 31.8% | EKVX NSCLC 47.4% | SN12C renal 56.9% | UO-31 renal 20.3% | TK-10 renal 49.9% | ACHN renal 36.8% | CAKI-1 renal 49.9% | A498 renal 57.2%

Fc1cc2c(cc1Cl)N(c1ncnc3ccc(-c4cnc5[nH]ncc5c4)cc13)CC2
inactive: HCT-15 colon 58.8% | HT29 colon 56.3% | SNB-75 CNS 19.7% | SNB-19 CNS 69.4% | U251 CNS 76.6% | PC-3 prostate 53.9% | SK-MEL-5 melanoma 85.2% | UACC-62 melanoma 58.1% | LOX IMVI melanoma 47.2% | SK-MEL-28 melanoma 83.4% | SK-MEL-2 melanoma 91.4% | EKVX NSCLC 41.9% | SN12C renal 47.6% | UO-31 renal 21.8% | TK-10 renal 54.6% | ACHN renal 30.9% | CAKI-1 renal 38.7% | MOLT-4 leukemia 60.1%
active: A498 renal -6.52%

Cc1ccc(C(C(N)=O)C(C(N)=O)c2ccccc2)cc1 (stereo unspecified)
inactive: HCT-15 colon 110% | HT29 colon 109% | SNB-75 CNS 114% | SNB-19 CNS 109% | U251 CNS 104% | PC-3 prostate 105% | SK-MEL-5 melanoma 117% | UACC-62 melanoma 119% | LOX IMVI melanoma 108% | SK-MEL-28 melanoma 123% | SK-MEL-2 melanoma 105% | EKVX NSCLC 113% | SN12C renal 112% | UO-31 renal 108% | TK-10 renal 101% | ACHN renal 115% | CAKI-1 renal 101% | A498 renal 116% | MOLT-4 leukemia 100%

CSc1nc2sc3c(c2c(=O)n1-c1ccc([N+](=O)[O-])cc1)CCCCC3
inactive: HCT-15 colon 94.6% | HT29 colon 92.6% | SNB-75 CNS 89.7% | SNB-19 CNS 86% | U251 CNS 84.5% | PC-3 prostate 85.5% | SK-MEL-5 melanoma 96.4% | UACC-62 melanoma 87.1% | LOX IMVI melanoma 94.7% | SK-MEL-28 melanoma 105% | SK-MEL-2 melanoma 101% | EKVX NSCLC 85.7% | SN12C renal 88.3% | UO-31 renal 90.8% | TK-10 renal 92.9% | ACHN renal 67.5% | CAKI-1 renal 71% | A498 renal 80.2% | MOLT-4 leukemia 93.3%

CCOC(=O)CNP(=O)(OC[C@@H](Cc1ccccc1)NC(=O)c1cc2ccccc2s1)Oc1ccccc1 (stereo partly specified)
inactive: HCT-15 colon 43.5% | HT29 colon 57.2% | SNB-75 CNS 35.2% | SNB-19 CNS 87.7% | U251 CNS 66.5% | PC-3 prostate 85.5% | SK-MEL-5 melanoma 88.2% | UACC-62 melanoma 71.4% | LOX IMVI melanoma 76.2% | SK-MEL-28 melanoma 77% | SK-MEL-2 melanoma 75.9% | EKVX NSCLC 80.6% | SN12C renal 84.9% | UO-31 renal 80.7% | TK-10 renal 109% | ACHN renal 99.9% | CAKI-1 renal 70.6% | A498 renal 38.5% | MOLT-4 leukemia 54.8%

c1cnc2[nH]cc(-c3csc(-c4cn(CCCN5CCOCC5)c5ccccc45)n3)c2c1
inactive: HCT-15 colon 14% | SNB-75 CNS 20.1% | SNB-19 CNS 56.8% | U251 CNS 32.9% | PC-3 prostate 19.6% | SK-MEL-5 melanoma 38% | UACC-62 melanoma 65.5% | LOX IMVI melanoma 30.6% | SK-MEL-28 melanoma 65.3% | SK-MEL-2 melanoma 82.6% | EKVX NSCLC 47.9% | SN12C renal 64.5% | UO-31 renal 23% | TK-10 renal 69.6% | ACHN renal 32.8% | CAKI-1 renal 47.5% | A498 renal 53.9% | MOLT-4 leukemia 16.6%
active: HT29 colon 7.69%

CCN1C(=O)N(CC)C2C1NN=c1s/c(=C\c3cccc([N+](=O)[O-])c3)c(=O)n12 (stereo unspecified)
inactive: HCT-15 colon 11.6% | SNB-75 CNS 22% | SNB-19 CNS 31.5% | U251 CNS 13.7% | PC-3 prostate 33.7% | UACC-62 melanoma 32.5% | LOX IMVI melanoma 16.7% | SK-MEL-28 melanoma 61.4% | SK-MEL-2 melanoma 43.4% | EKVX NSCLC 50.5% | SN12C renal 25.5% | UO-31 renal 41.1% | TK-10 renal 69.6% | ACHN renal 32.9% | CAKI-1 renal 25.7% | A498 renal 13% | MOLT-4 leukemia 15.6%
active: HT29 colon 5.6% | SK-MEL-5 melanoma -5.71%

O=C1c2cccc(NCCN=Cc3cc(O)ccc3O)c2C(=O)c2c(NCCN=Cc3cc(O)ccc3O)cccc21
inactive: HCT-15 colon 23.2% | SK-MEL-2 melanoma 20.9%
active: HT29 colon -22.1% | SNB-75 CNS -22% | SNB-19 CNS -22.4% | U251 CNS -43.8% | PC-3 prostate -38.4% | SK-MEL-5 melanoma 4.84% | UACC-62 melanoma 5.11% | LOX IMVI melanoma -44.9% | SK-MEL-28 melanoma -30.9% | EKVX NSCLC 3.36% | SN12C renal -24.7% | UO-31 renal -18% | TK-10 renal -12.1% | ACHN renal 0.31% | CAKI-1 renal -37.1% | A498 renal -48.6% | MOLT-4 leukemia -53.1%

COc1cccc(/C=C/C(=O)c2cc3c(N)c(C(=O)Nc4ccccc4)sc3nc2C)c1
inactive: PC-3 prostate 41.7% | SK-MEL-5 melanoma 34.8% | UACC-62 melanoma 20.2% | SK-MEL-28 melanoma 50.4% | SK-MEL-2 melanoma 25.6% | EKVX NSCLC 75.8% | UO-31 renal 11.8% | TK-10 renal 40.1% | ACHN renal 33.5% | CAKI-1 renal 15.4% | A498 renal 58.8% | MOLT-4 leukemia 20.8%
active: HCT-15 colon -35.1% | HT29 colon -7.47% | SNB-75 CNS 3% | SNB-19 CNS -3.91% | U251 CNS -52.9% | LOX IMVI melanoma -83.2% | SN12C renal 8.27%

C=CCn1c(SCC(=O)Nc2ccc(C(=O)/C=C/c3ccc(Cl)cc3)cc2)nnc1-c1cc(-c2ccc(S(N)(=O)=O)cc2)nc2ccccc12
inactive: HCT-15 colon 96.5% | HT29 colon 97.4% | SNB-75 CNS 56% | SNB-19 CNS 81.4% | U251 CNS 71.2% | PC-3 prostate 71.8% | SK-MEL-5 melanoma 76.8% | UACC-62 melanoma 71.9% | SK-MEL-28 melanoma 92.1% | SK-MEL-2 melanoma 103% | EKVX NSCLC 94.6% | SN12C renal 90.2% | UO-31 renal 82.8% | TK-10 renal 99.9% | ACHN renal 98.1% | CAKI-1 renal 66.3% | A498 renal 89% | CCRF-CEM leukemia 54.2% | MOLT-4 leukemia 66.1%
